The list is not random: actives were taken first. Their share in the collection is about 5.4%.
Six1-Eya2 blk: blocks human Six1 binding to Eya2 | AlphaScreen GST-Six1/His-Eya2 binding, biochemical; active compounds read low | 360,000 tested, 0.56% active | activity change, % (test concentration not listed) | AID 651725; in the data active means activity change below about -65%; inconclusive means mostly about -30% to -63%; further: on the % scale 0 is the no-effect control and ±100 the full control effect
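AlphaScreen with GST-Six1 and His-Eya2 (5X mix: 250 nM and 500 nM), glutathione donor and nickel acceptor beads; buffer 50 mM Tris pH 8.0, 300 mM NaCl, 1 mM TCEP; 1 h at 37 C in the dark.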
RORg inh: ROR gamma (mouse) transcription inhibition; P51450; Drosophila S2 Gal4-RORgamma UAS-luciferase reporter, 20 h; Potency, µM (doses to about 53.6 µM), without a hit: at the highest dose activity change, negative = inhibition, actives largely listed as inhibitors; 310,000 tested, 5.4% active; AID 2551; further: potency means the concentration at half of the fitted maximal effect; on the % scale 0 is the no-effect control and ±100 the full control effect; nearly all actives have a fitted effect of over 60% in size
Target sequence (P51450 whole entry, looked up, the tested form may be a part): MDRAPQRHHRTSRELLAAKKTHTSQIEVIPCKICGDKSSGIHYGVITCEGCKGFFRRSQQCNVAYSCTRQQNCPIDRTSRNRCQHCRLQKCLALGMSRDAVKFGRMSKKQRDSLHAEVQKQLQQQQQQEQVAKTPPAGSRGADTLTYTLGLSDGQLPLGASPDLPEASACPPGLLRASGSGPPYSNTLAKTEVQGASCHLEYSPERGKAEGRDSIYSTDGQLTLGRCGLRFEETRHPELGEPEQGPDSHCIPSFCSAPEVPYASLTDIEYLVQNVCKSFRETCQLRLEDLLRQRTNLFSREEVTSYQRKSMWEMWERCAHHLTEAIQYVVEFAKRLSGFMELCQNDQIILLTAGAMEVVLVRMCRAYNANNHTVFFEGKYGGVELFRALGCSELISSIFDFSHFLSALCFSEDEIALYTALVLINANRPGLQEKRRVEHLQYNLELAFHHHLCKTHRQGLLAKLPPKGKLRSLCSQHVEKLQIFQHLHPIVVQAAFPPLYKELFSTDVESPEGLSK
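ROR gamma transcriptional activity was tracked as Gal4-UAS luciferase output in stably transfected Drosophila Schneider cells, with compound added 1 hr before 700 uM copper sulfate induction and a 20 hr ambient-temperature incubation.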
p53 reactivation: mutant p53 re-activation in reporter cells; H1299 p53-A138V BP100-luciferase reporter, luminescence, 24 h; Potency, µM (titrated, usually from 92.2 µM), for inactives: top-dose activity change, positive = activation, hits mostly activators; 320,000 tested, 0.063% active; further: potency means the concentration at half of the fitted maximal effect; % of control where 0% means no effect; nearly all actives have a fitted effect of over 45% in size
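H1299 (p53-null), stable ts p53-A138V + BP100-Luc; 1000 cells/well, Opti-MEM/10% FBS; cpd 4 pt, 1:5; 24 h, 37 deg C, 5% CO2; detection reagent 10 min RT; luminescence.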
CtBP-E1A inh: CtBP/E1A binding inhibition; AlphaScreen GST-E1A/His-CtBP binding, 1536-well; active compounds read low; activity change, % (test concentration not listed); 340,000 tested, 0.49% active; in the data active means activity change below about -65%; inconclusive means mostly about -30% to -63%; further: on the % scale 0 is the no-effect control and ±100 the full control effect
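Protein mix (5X: 125 nM each GST-E1A, His-CtBP) was incubated with pinned compound 2 h at 37 deg C in dark, in 50 mM Tris pH 8.0 buffer with 300 mM NaCl. Glutathione donor and nickel acceptor beads followed; AlphaScreen signal read after 1 h.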
VP16 counter: Gal4-VP16 reporter inhibition counter-screen | Potency, µM (highest dose often 53.6 µM), for the others: at the top dose activity, negative = inhibition, most hits filed as inhibitors | Drosophila S2 Gal4-VP16 UAS-luciferase, luminescence, 20 h | 310,000 tested, 3.5% active;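 further: Gal4-VP16 expression switched on by copper sulfate through the metallothionein promoter; potency means the concentration at half of the fitted maximal effect; on the % scale 0 is the no-effect control and ±100 the full control effect; nearly all actives have a fitted effect of over 50% in size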
Numbers without * were called inactive; ? = inconclusive; . = not tested or not shown. Unless noted, the call rests on the fitted dose curve; in most records, active means well fitted curve in the direction sought with a large enough effect; inconclusive means small, poorly fitted or top-dose-only effect, or another doubt; inactive means no such curve, though single readings can be large; an effect the other way counts as inactive or inconclusive.

SMILES	Six1-Eya2 blk	RORg inh	p53 reactivation	CtBP-E1A inh	VP16 counter
COc1ccc(Cl)cc1NC(=O)CN(C)C(=O)c1ccc(-n2cncn2)cc1	-5	.	-6%	2	.
COc1cccc2sc(Nc3nc(-c4ccncc4)cs3)nc12	?	13µM*	-2%	?	-14%
O=C(NC(=S)N1CCN(C2CCCCC2)CC1)c1ccccc1	-2	0.89µM*	-2%	0	3.2µM*
CC1CCCCC1NC(=S)NC(=O)c1cccs1 (stereo unspecified)	-20	1.6µM*	29%	3	13µM*
COCCCn1c(C23CC4CC(CC(C4)C2)C3)n[nH]c1=S	13	5µM*	-7%	.	6.3µM*
CC1(C)C2CC=C(/C=N/NC(=S)Nc3cccnc3)C1C2 (stereo unspecified)	-3	0.5µM*	-2%	0	1.3µM*
O=C(N/N=C/c1ccc([N+](=O)[O-])s1)c1ccccc1Br	4	1.8µM*	-11%	4	6.3µM*
COc1ccc(NC(=O)N2CCCC(C(=O)NCCc3ccccc3)C2)cc1 (stereo unspecified)	2	33%	16%	2	9%
CC(C)C[C@H](NC(=O)CNC(=O)[C@H](C)NC(=O)[C@H](CC(C)C)NC(=O)[C@H](CCCNC(=N)N)NC(=O)[C@H](Cc1cnc[nH]1)NC(=O)[C@@H](NC(=O)[C@@H](NC(=O)[C@@H]1CSSC[C@H](NC(=O)[C@@H](N)CO)C(=O)N[C@@H](CC(N)=O)C(=O)N[C@@H]([C@@H](C)O)C(=O)N[C@@H](C)C(=O)N[C@@H]([C@@H](C)O)C(=O)N1)C(C)C)[C@@H](C)O)C(=O)N[C@@H](CC(C)C)C(=O)N[C@@H](CO)C(=O)N[C@@H](CCCNC(=N)N)C(=O)N[C@@H](CO)C(=O)NCC(=O)NCC(=O)N[C@H](C(=O)N[C@H](C(=O)N[C@@H](CCCCN)C(=O)N[C@@H](CC(=O)O)C(=O)N[C@@H](CC(N)=O)C(=O)N[C@@H](Cc1ccccc1)C(=O)N[C@H](C(=O)N1CCC[C@H]1C(=O)N[C@H](C(=O)N[C@@H](CC(N)=O)C(=O)N[C@H](C(=O)NCC(=O)N[C@@H](CO)C(=O)N[C@@H](CCCCN)C(=O)N[C@@H](C)C(=O)N[C@@H](Cc1ccccc1)C(N)=O)C(C)C)[C@@H](C)O)C(C)C)C(C)C)C(C)C	.	15%	.	.	-2%
CC(=O)C1=C(C)NC(SCC(=O)c2ccc(Cl)cc2)=C(C#N)C1c1ccco1 (stereo unspecified)	0	?	10%	-13	?
Cc1ccccc1CNS(=O)(=O)c1c(C)[nH]c(C)c1C(=O)N1CCCCC1	18	-19%	7%	0	1%
S=C(NCC1CCCO1)Nc1ccc(Nc2ccccc2)cc1 (stereo unspecified)	-3	?	7%	-18	?
CCOc1nc(NC2CCCCC2)nc(NC(C)(C)C)n1	-1	?	1%	-1	16µM*
CCCn1c(C2CCCN2c2nc(-c3cccc(Br)c3)cs2)nc2ccccc21 (stereo unspecified)	-4	2.5µM*	.	-8	?
Cc1ccc(C(=O)O)cc1N1C(=O)c2cccc3c([N+](=O)[O-])ccc(c23)C1=O	?	7.9µM*	.	-8	6.3µM*
O=C(NC(=S)N1CCCCC1)c1cccnc1	1	0.71µM*	0%	5	3.2µM*
COc1ccccc1OCC(=O)NNC(=S)NC(=O)c1ccco1	4	-1%	16%	18	?
CC(C)(C)OC(=O)NCCCCCNC(=O)c1[nH]cnc1C(=O)Nc1ccc(Cl)cc1	-11	.	-15%	-3	.
O=C(N/N=C/c1ccc(O)cc1)c1cncc(Br)c1	-22	-16%	10%	-25	-3%
COC(=O)CCC(=O)Nc1cccc([N+](=O)[O-])c1	5	-1%	0%	.	1%
Cc1nc(C(F)(F)F)c(C(=O)N/N=C(\N)c2ccccn2)s1	-77*	?	25%	-92*	?
CC1(C(=O)O)CCC2(C)CCC3(C)C(=CC(=O)C4C5(C)CCC(O)C(C)(C)C5CCC43C)C2C1 (stereo unspecified)	.	-1%	.	.	-6%
CCC(C)NC(=S)Nc1ccc(C(=O)OC)cc1 (stereo unspecified)	2	7.1µM*	9%	11	?
COc1ccc(-c2nn3c(-c4ccccn4)nnc3s2)cc1OC	-81*	-1%	-1%	-89*	-4%
O=C(O)/C=C/C(=O)NNC(=O)c1ccccc1Br	4	11µM*	1%	7	-16%
SMILES	Six1-Eya2 blk	RORg inh	p53 reactivation	CtBP-E1A inh	VP16 counter
CCOC(=O)c1c(C(C)(C)C)oc2ccc(O)cc12	-7	-33%	-4%	-1	16µM*
Cc1ccc(C(C)C)c(OCC(O)CN2CCc3ccccc3C2)c1 (stereo unspecified)	-2	-6%	-15%	-8	22µM*
O=C(N=Nc1c(O)n(Cc2ccccc2)c2ccccc12)c1cc2ccccc2cc1O	0	?	25%	-4	-46%
COC(=O)c1sccc1NC(=S)Nc1cc(C)ccc1OC	0	8.9µM*	-2%	.	16µM*
Cc1cccc(OCCCCn2c(CO)nc3ccccc32)c1	3	-17%	.	.	-12%
Cc1[nH]n(-c2ccccc2)c(=O)c1/C=N/NC(=O)c1ccc(O)cc1O	-91*	1.8µM*	20%	.	7.1µM*
CCn1cc(CNC(=O)c2ccc(OC3CCN(Cc4ccccn4)CC3)cc2)cn1	5	?	-3%	6	-3%
O=C(/C=C/c1c(F)cccc1Cl)Nc1nc2ccccc2[nH]1	-5	4.5µM*	?	2	?
O=C(Nc1ccncc1)c1ccc(Br)cc1	3	27%	.	.	3%
O=C(CN1C(=O)CC(c2ccco2)Sc2ccccc21)NC1CCCCC1 (stereo unspecified)	-15	45%	-1%	-1	5%
Cn1c(SCC(=O)NC2CCCc3ccccc32)nnc1C1CC1 (stereo unspecified)	4	.	0%	-9	.
Cc1[nH]n(-c2ccccc2)c(=O)c1/C=N/NC(=O)c1cccc(F)c1	-92*	0.56µM*	?	.	1.3µM*
CC(C)C(C(=O)Nc1nccs1)c1ccc(Cl)cc1 (stereo unspecified)	1	14µM*	2%	3	?
CCC(C)NC(=O)CSc1nc2ccc(N3CCOCC3)cc2c(=O)n1CCc1ccccc1 (stereo unspecified)	.	7.9µM*	10%	.	?
Cc1c(CCOC(=O)c2ccc(Cl)cc2Cl)sc[n+]1CC(=O)c1ccccc1	-6	.	29%	2	.
Cc1cncc(NCc2cccc(Cl)c2)n1	8	.	.	14	.
Cc1c(NC(=O)CCc2ccccc2)cccc1[N+](=O)[O-]	6	3%	4%	2	1%
O=C(Nc1cccc(S(=O)(=O)N2CCCC2)c1)c1ccc2c(=O)n3c(nc2c1)CCCCC3	-11	32%	3%	-6	-25%
O=C(CSc1nc2ccccc2c(=O)n1CCCN1CCOCC1)NCCc1ccccc1	9	.	7%	.	.
Cc1ccc2ncccc2c1NS(=O)(=O)c1ccccc1	6	?	-3%	5	-3%
COC(=O)/C=C\c1cc(O)ccc1O	.	14µM*	.	.	11µM*
CCCn1c(COc2ccccc2)nc2ccccc21	-2	13µM*	.	-4	0%
CCN=c1scc(-c2ccco2)n1/N=C/c1ccc(O)cc1	-13	0.1µM*	11%	-9	0.5µM*
Cc1noc(C)c1-c1ccc2ncnc(NCc3ccc(F)cc3)c2c1	.	9%	.	.	-12%

Screening results: PubChem BioAssay, National Center for Advancing Translational Sciences (NCATS)
